Compound activity from PubChem BioAssay.
eIF4H FP inh – human eIF4H binding inhibitors, primary screen, translation initiation inhibitor project, biochemical, uHTS, fluorescence polarization. 290,000 tested, 0.94% active. inhibition, % at 35 µM. AID 2012, 2009. Eukaryotic translation initiation factor 4H (Homo sapiens), Q15056. eIF4H fluorescence polarization binding assay;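 also: calls also rest on retests at 20 µM and on dose response follow-up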
AI-2 QS modul – Vibrio harveyi AI-2 quorum sensing modulators, primary screen, JMH597 strain, luminescence/OD600 ratio. activity change, % at 7.5 µM. AID 2094, 2009. Vibrio harveyi JMH597 AI-2 luminescence/OD600 ratio, 9 h; active compounds read low; strain lacks LuxN and CqsS sensors; 0 = neutral-control median. 300,000 tested, 0.4% active; in the data active = activity change below about -75%, passing the limit was not always enough; inconclusive = no clear call, values can overlap the other calls;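 also: luminescence divided by OD600 gain over 9 h not by final OD600 alone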
PABP1 MLLE inh – inhibitors of PABP1 MLLE–PAM2 peptide binding, primary screen, biochemical, fluorescence polarization, FITC-PAM2, GST-MLLE; 360,000 tested, 0.36% active; AID 588489, 2011; inhibition, % at 20 µM; Polyadenylate-binding protein 1 (Homo sapiens), P11940; in the data active = inhibition above about 35%, passing the limit was not always enough;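 also: plate controls were DMSO wells with GST-MLLE for no effect and wells lacking GST-MLLE protein for full effect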
ABCB6 inh 2 – ABCB6 transporter inhibitors, primary screen, K562-ABCB6 cells, flow cytometry, MLPCN library; K562-ABCB6 porphyrin accumulation, 1 h; active compounds read low; 360,000 tested, 0.19% active; ATP-binding cassette sub-family B member 6 (Homo sapiens), Q9NP58; fluorescence ratio to DMSO, % at 10 µM;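 active = fluorescence ratio to DMSO below 75%, the collection mean minus 3 SD; inconclusive = too few cells collected in the well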;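 also: signal is porphyrin accumulated inside mitochondria; 100% equals median channel fluorescence of DMSO control wells; lower ratio means ABCB6 inhibition with less porphyrin fluorescence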
PHOSPHO1 inh – PubChem AID 1565; inhibition, % at 13.3 µM; recombinant PHOSPHO1, absorbance phosphatase assay; 290,000 tested, 1.1% active; in the data active = inhibition above about 60%
Target sequence (Q8TCT1 whole entry, looked up): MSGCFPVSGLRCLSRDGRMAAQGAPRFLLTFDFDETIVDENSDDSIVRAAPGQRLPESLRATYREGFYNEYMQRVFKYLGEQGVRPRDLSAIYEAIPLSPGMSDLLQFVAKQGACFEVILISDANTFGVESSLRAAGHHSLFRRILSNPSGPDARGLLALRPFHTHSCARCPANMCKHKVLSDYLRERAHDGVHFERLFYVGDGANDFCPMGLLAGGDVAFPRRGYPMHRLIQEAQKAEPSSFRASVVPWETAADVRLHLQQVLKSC
PABP polyA inh – PABP poly(A) RNA binding inhibitors, primary screen, biochemical, fluorescence polarization, uHTS; calls only at 35 µM; 290,000 tested, 1% active;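 also: calls also rest on retests at 20 µM and on dose response follow-up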
JMH597 growth – Vibrio harveyi growth inhibition, confirmation, counter-screen for AI-2 quorum sensing project, JMH597 strain, OD600 absorbance; shares compounds with AI-2 QS modul; 9 h; lacks LuxN and CqsS sensors; growth inhibition, % at 7.5 µM; 750 tested, 1% active;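 active = every replicate shows growth inhibition above 50%; inconclusive = at least half, but not all, replicates pass that cutoff; inactive = fewer than half of replicates pass it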
BB721 const-QS lum – luminescence inhibition in constitutive-on V. harveyi, confirmation, counter-screen for LuxS inhibitor project, strain BB721, luminescence readout | 750 tested, 95% active | shares compounds with AI-2 QS modul | Vibrio harveyi BB721 luminescence, 9 h | AID 2727, 2010 | inhibition, % at 7.5 µM;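 active = inhibition above about 80% in every replicate, not just on average, limit read from the data; inconclusive = at least half of replicates past the limit, but not all; inactive = fewer than half of replicates past the limit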
BB721 growth – growth inhibition of V. harveyi BB721, confirmation, cytotoxicity control for AI-2 quorum sensing inhibitors, strain BB721, absorbance OD600; shares compounds with AI-2 QS modul; Vibrio harveyi BB721 growth, 9 h; growth inhibition, % at 7.5 µM; 750 tested, 3% active; AID 2728, 2010;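 active = every replicate shows growth inhibition above 50%; inconclusive = at least half but not all replicates above 50% inhibition; inactive = under half of replicates above 50% inhibition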
AI-2 QS JMH597 – Vibrio harveyi AI-2 signaling luminescence modulation – JMH597 strain, confirmation; shares compounds with AI-2 QS modul; Vibrio harveyi JMH597 AI-2 quorum sensing luminescence, 9 h; luxN and CqsS knockout, AI-2 only; inhibition, % at 7.5 µM; 750 tested, 97% active; AID 2736, 2010;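 active = every replicate shows more than 75% inhibition of signal versus neutral control wells; inconclusive = half to three quarters of replicates exceed 75% inhibition; inactive = fewer than half of replicates exceed 75% inhibition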
The depositor's hits bear a star; i = inactive; ? = inconclusive; · = no result shown; + = active, no number. Only some compounds are listed: those with a hit (about 2.6% of all), similar ones and a draw of the others. Unless noted, no rule for the calls is given here.

SMILES | eIF4H FP inh | AI-2 QS modul | PABP1 MLLE inh | ABCB6 inh 2 | PHOSPHO1 inh | PABP polyA inh | JMH597 growth | BB721 const-QS lum | BB721 growth | AI-2 QS JMH597
CCc1ccc2nc(NC(=O)CSCc3c(C)noc3C)sc2c1 | 7 | -90* | 10 | 96 | -1 | i | 11 | 94* | -109 | 96*
COc1ccc(C(=O)OCC(=O)Nc2ccc(F)cc2F)cc1OC | -3 | 3 | 4 | 101 | -19 | i | · | · | · | ·
CN1CCc2c(sc3nc(SCC(N)=O)n(-c4ccc(Cl)cc4)c(=O)c23)C1 | ? | 3 | -129 | 106 | -16 | i | · | · | · | ·
CCCC(=O)N1CCCC(c2cc(C(=O)NCc3cccnc3)no2)C1 (centres undefined) | · | · | -2 | 103 | · | · | · | · | · | ·
COc1ccc(NC(=O)c2cccc(Oc3ccccc3)c2)cn1 | -4 | 2 | 8 | 106 | 28 | i | · | · | · | ·
Cc1cccc(OCc2nnc(SCC(=O)Nc3ncc(C)s3)o2)c1 | 0 | 8 | 8 | 100 | 20 | i | · | · | · | ·
Clc1cccc(OCc2nnc(-c3ccccc3Br)o2)c1 | -9 | -90* | -8 | 100 | 6 | i | ? | 97* | 82* | 98*
Fc1ccccc1CSc1nnc(-c2ccccc2)o1 | -5 | -93* | 4 | 101 | -32 | i | 11 | 98* | -5 | 98*
CC(C)C[C@H]1CN(CCCC[C@@H]2CNC(=O)C(=O)N2CCc2ccccc2)C(=O)C(=O)N1Cc1ccccc1 | · | · | · | 93 | · | · | · | · | · | ·
CN(C)c1cccc(CNC(=O)c2ccc3sc([C@@H]4O[C@H](CO)[C@H](O)[C@H](O)[C@H]4O)nc3c2)c1 | · | · | -16 | 102 | · | · | · | · | · | ·
Cc1cccc(S(=O)(=O)c2c(N)n(/N=C/c3ccco3)c3nc4ccccc4nc23)c1 | 20 | 26 | -20 | 103 | 19 | i | · | · | · | ·
COC(=O)c1ccc(-c2noc(CN3C[C@H]4CC[C@H]3C4)n2)cc1 | -13 | -84* | -9 | 108 | 30 | i | -9 | 94* | 1 | 96*
Cc1onc(-c2ccccc2)c1C(=O)N1CCN(C/C=C/c2ccccc2)CC1 | 28* | -17 | 11 | 99 | 3 | + | · | · | · | ·
CSCCC1NC(=O)N(CC(=O)Nc2ccc(N3CCCCC3)cc2)C1=O (centres undefined) | 5 | -82* | -8 | 87 | 13 | i | -2 | 91* | -11 | 95*
CC(=O)Nc1ccc(C(=O)OCc2ccc(F)cc2)cc1 | ? | -83* | -3 | 88 | 30 | ? | 11 | 93* | 31 | 92*
CN(C)S(=O)(=O)c1ccc(NC(=O)CSc2ncnc3ccccc23)cc1 | 3 | -86* | 26 | 110 | 4 | i | 4 | 92* | 6 | 94*
CC(C)NC(=O)C1(C)CCN1C(=O)c1ccccc1Oc1ccccc1 (centres undefined) | · | · | 2 | 100 | · | · | · | · | · | ·
COc1cccc(Oc2cn[nH]c2-c2ccc(O)cc2O)c1 | -9 | -84* | 2 | 100 | -3 | i | ? | 98* | ? | 99*
